SMN2 splice up: qHTS Assay for Enhancers of SMN2 Splice Variant Expression; 2.8% of 210,000 active; HEK293 SMN2-luciferase splicing reporter, luminescence, 30-36 h; Potency, µM (doses to about 46.1 µM), inactives show at the highest dose activity change, positive = activation, actives largely listed as activators; also: % of control where 0% means no effect; nearly all actives have a fitted effect of over 55% in size
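qHTS luciferase splicing reporter: luminescence rises when SMN2 exon 7 is included in transfected HEK293 cells. Compound exposure lasted 30-36 h at 37C, with 4.5 mM final sodium butyrate as control, followed by a ONE-Glo read.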
Rab9 promoter act: qHTS Assay for Rab9 Promoter Activators. Huh7 Rab9 promoter-luciferase reporter, luminescence, 24 h. Potency, µM (series often up to 9.22 µM), without a hit: at the highest dose activation, negative = inhibition, hits mostly activators. 2.8% of 320,000 active. AID 485297, 2010; also: % of control where 0% means no effect; nearly all actives have a fitted effect of over 60% in size
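Promoter activation is measured as luciferase luminescence in Huh7 cells stably transfected with a Rab9 promoter–luciferase construct, following 24 h compound exposure at 37 °C and 10 min reagent incubation at ambient temperature.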
NPC1 prom act: qHTS Assay for NPC1 Promoter Activators; Huh7 NPC1 promoter luciferase reporter, 24 h; Potency, µM (highest dose often 9.22 µM), inactives show top-dose activation, usual class: activators; 2.4% of 320,000 active; AID 485313, 2010; also: % of control where 0% means no effect; nearly all actives have a fitted effect of over 60% in size
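Luminescence from an NPC1 promoter-driven luciferase reporter in stably transfected Huh7 cells was measured after 24 h compound treatment at 37 °C, followed by 10 min ambient incubation with luciferase detection reagent.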
FLuc modulator: qHTS profiling assay for firefly luciferase inhibitor/activator using purifed enzyme and Km concentrations of substrates (counterscreen for miR-21 project); Luciferin 4-monooxygenase (Photinus pyralis), P08659; purified FLuc, Km substrates, luminescence inhibition; Potency, µM (top dose mostly 57.5 µM), for inactives: top-dose activity change, negative = inhibition, most hits filed as inhibitors; 6.9% of 360,000 active;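 also: plate controls were vehicle for no effect and reference inhibitor for full effect; nearly all actives have a fitted effect of over 55% in size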
Target sequence (P08659 whole entry, looked up): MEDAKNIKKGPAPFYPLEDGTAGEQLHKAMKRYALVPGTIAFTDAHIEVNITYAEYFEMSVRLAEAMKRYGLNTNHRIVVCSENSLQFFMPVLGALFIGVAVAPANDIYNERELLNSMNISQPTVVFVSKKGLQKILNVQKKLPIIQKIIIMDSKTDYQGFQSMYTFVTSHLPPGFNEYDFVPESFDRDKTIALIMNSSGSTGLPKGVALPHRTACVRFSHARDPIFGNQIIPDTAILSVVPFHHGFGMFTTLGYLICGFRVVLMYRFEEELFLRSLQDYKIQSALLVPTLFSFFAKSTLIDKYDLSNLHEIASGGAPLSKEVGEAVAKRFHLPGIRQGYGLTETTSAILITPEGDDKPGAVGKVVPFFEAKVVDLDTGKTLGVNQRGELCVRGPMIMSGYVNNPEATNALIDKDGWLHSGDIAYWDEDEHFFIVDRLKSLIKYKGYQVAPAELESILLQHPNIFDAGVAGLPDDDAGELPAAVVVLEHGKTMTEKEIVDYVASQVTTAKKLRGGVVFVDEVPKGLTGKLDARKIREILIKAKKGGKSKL
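Biochemical qHTS of compounds, final roughly 60 µM downward over six points, against 10 nM purified firefly luciferase using Km concentrations of substrates (10 uM D-luciferin, 10 uM ATP) in Tris acetate pH 7.5 buffer; luminescence output.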
ELG1 genotox: qHTS screen for small molecules that induce genotoxicity in human embryonic kidney (HEK293T) cells expressing luciferase-tagged ELG1; Potency, µM (series often up to 46 µM), for the others: top-dose activity change, positive = activation, usual class: activators; HEK293T ELG1-luciferase reporter, luminescence, 16 h; AID 504466, 2011; 1.3% of 330,000 active; also: % of control where 0% means no effect; nearly all actives have a fitted effect of over 60% in size
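Screening used a luciferase reporter fused to human ELG1 in HEK293T cells. Luminescence was read on a CCD plate imager after 16 hr exposure and 30 min ONE-Glo incubation.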
ELG1 repair inh: qHTS screen for small molecules that inhibit ELG1-dependent DNA repair in human embryonic kidney (HEK293T) cells expressing luciferase-tagged ELG1. HEK293T ELG1-luciferase reporter, luminescence, 16 h; DNA damage induced by 5-fluorouridine. Potency, µM (titrated, usually from 46.1 µM), inactives show at the top dose activity change, negative = inhibition, usual class: inhibitors. 2.3% of 330,000 active. AID 504467, 2011; also: % is scaled to controls: 0 for no effect and ±100 for the full control effect; nearly all actives have a fitted effect of over 55% in size
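In this reporter screen, reduction of luminescence relative to DMSO vehicle indicated activity. Compounds and 5-fluorouridine were added together to 2,000 cells per well, incubated for 16 hr at 37 °C, then developed with ONE-Glo.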
Numbers without * were called inactive; ? = inconclusive; · = not tested or not shown; [ ] = dose if it differs, or a comment. Only some compounds are listed: those with a hit (about 9.4% of all), similar ones and a draw of the others. Calls follow the shape of the dose curve; as a rule, active = well fitted curve in the direction sought with a large enough effect; inconclusive = small, poorly fitted or top-dose-only effect, or another doubt; inactive = no such curve, though single readings can be large; an effect the other way counts as inactive or inconclusive. Potency is read from the fitted curve at half-maximal effect.

SMILES	SMN2 splice up	Rab9 promoter act	NPC1 prom act	FLuc modulator	ELG1 genotox	ELG1 repair inh
Cc1ccc(-c2cc3nc(-c4ccc(Br)cc4)cc(N)n3n2)cc1	-12%	-2%	-1%	-19%	0%	-1%
COCCN(C(=O)CCc1ccc(OC)cc1)c1nnc(-c2ccncc2)s1	·	-2%	0%	0%	-1%	?
C/C(=N\Nc1ccccc1)c1cccc(N)c1	·	?	22%	21µM*	?	28%
COc1ccc(OC)c(NC(=O)CSc2ccnc(=O)[nH]2)c1	·	·	·	7%	·	·
CC(C)(C)c1ccc(-c2nc(S(=O)(=O)c3ccccc3)c(N3CCOCC3)o2)cc1	6%	·	·	-2%	·	·
Cc1cc(NC(=O)c2cnn3cccnc23)no1	?	?	?	?	4.1µM*	?
C=CCn1c(-c2cc(-c3ccc(C)cc3)nc3ccccc23)n[nH]c1=S	4%	-4%	-1%	11µM*	-7%	?
O=C(NC1CCCCC1)c1ccc2c(c1)N(Cc1ccccc1Cl)C(=O)c1ccccc1S2	·	·	·	-7%	·	·
N#CC1=C(N)N2C(=C(C#N)C1c1ccccc1)Sc1ccccc12 (stereo unspecified)	?	5%	5%	-5%	9%	13%
CC(OC(=O)CNC(=O)c1ccccc1F)C(=O)Nc1nc(-c2ccccc2)cs1 (stereo unspecified)	13µM*	?	?	?	?	?
COc1ccc(NC(=S)NNC(=O)c2cccs2)cc1	25%	4µM*	0%	-6%	?	?
COC(=O)c1ccc(NC(=O)CC2C(=O)N(c3ccc(F)cc3)C(=O)N2Cc2ccc(OC)cc2)cc1 (stereo unspecified)	·	·	·	5%	·	·
O=C(O/N=C1\CCCc2ccccc21)c1ccc(F)cc1	12%	-4%	7%	0.21µM*	?	21%
O=C1NC(=S)S/C1=C\C=C\c1ccc([N+](=O)[O-])o1	·	-49%	-43%	24µM*	?	?
COc1ccc(CNC(=O)c2ccc3c(c2)N(Cc2c(F)cccc2Cl)C(=O)CS3)cc1	-43%	·	·	3%	·	·
O=C(NC(=S)NCCO)c1sc2ccccc2c1Cl	13µM*	2.8µM*	?	6µM*	?	?
CN(C)c1ccc(N=Nc2cccc3ccoc23)cc1	3.5µM*	?	?	1.2µM*	6.5µM*	?
Cc1ccc2nc(-c3ccccc3)cc(C(=O)NNC(=O)c3csc(N4CCOCC4)n3)c2c1	·	-3%	-2%	?	-9%	6.5µM*
O=C(Nc1cccc(F)c1)N1CC[C@@]2(CCCNC2)C1	-4%	·	·	·	·	·
COc1cc(NC(=O)COc2ccc(-n3ccnc3)cc2)cc(OC)c1	-28%	-10%	-10%	-7%	-19%	?
COc1ccccc1NC(=O)CCNS(=O)(=O)c1ccc2c(c1)CCCC(=O)N2	·	·	·	-7%	·	·
CCOc1ccc(-c2cc(-c3nc(-c4ccc(C)cc4)no3)[nH]n2)cc1	·	·	·	21µM*	·	·
Cn1c(C(=O)NCCc2ccccc2)cc2sc(Cl)cc21	2.8µM*	·	·	1.2µM*	·	·
CCOc1ccc(Cc2nc(-c3nonc3N)no2)cc1OCC	10%	10%	8%	2%	2%	10%
Cc1ccc(-c2nnc(N3CCCCC3)c3ccccc23)cc1	·	-2%	-3%	?	-2%	-30%
SMILES	SMN2 splice up	Rab9 promoter act	NPC1 prom act	FLuc modulator	ELG1 genotox	ELG1 repair inh
CCOc1ccc(Nc2n[nH]c(=S)s2)cc1	·	1.8µM*	2.5µM*	?	?	?
O=C(Nc1nnc(C(F)(F)F)s1)C1COc2ccccc2O1 (stereo unspecified)	-28%	27%	28%	?	4%	?
CCOC(=O)C1CCCN(C(=O)c2ccc3c(=O)n(CCOC)c(=S)[nH]c3c2)C1 (stereo unspecified)	-67%	-4%	2%	-3%	-6%	8.2µM*
C[C@H](CO)N1C[C@H](C)[C@@H](CN(C)S(=O)(=O)c2ccccc2)Oc2ccc(NC(=O)C3CC3)cc2C1=O	·	·	·	·	-5%	18µM*
O=C(CCC(=O)N1CC2CCCN2c2ccccc21)NCc1ccccc1F (stereo unspecified)	·	·	·	4%	·	·
COc1cc(OC)c(C(=O)Nc2cccc(C(C)=O)c2)cc1OC	-12%	?	18%	13µM*	?	11%
COc1ccc(-c2nc3c4ccccc4ccn3c2C=O)cc1	-4%	7%	-3%	-11%	3%	15%
CCN(CC(=O)Nc1ccc(NC(C)=O)cc1)C(=O)c1cc(-c2ccccc2)nn1-c1ccccc1	·	14%	0%	4%	-5%	?
Cc1cccc2sc(NC(=O)C3CCN(C(=O)c4ccco4)CC3)nc12	·	-6%	0%	?	-12%	13µM*
COc1cccc(/C=N/NC(=O)c2cc3c(OC)cccc3[nH]2)c1OC	1%	-8%	2%	21µM*	-3%	-27%
COCC1CCN(C(=O)c2cc(COc3ccc(F)cc3F)on2)C1 (stereo unspecified)	·	-1%	3%	-3%	3%	?
O=C(Nc1nc2c(Cl)cccc2s1)c1ccc([N+](=O)[O-])o1	·	9%	-2%	?	-12%	?
CC1=C(C(=O)Nc2ccccc2)C(c2coc3ccccc3c2=O)C2=C(CCCC2=O)N1 (stereo unspecified)	15%	12%	1%	3%	0%	3%
COCCn1c(C)cc(C(=O)CSc2ncn[nH]2)c1C	5.6µM*	29%	4%	?	12%	?
COc1ccc(NC(=O)c2ccccc2C)c(OC)c1	-6%	9%	21%	-16%	0%	?
CC1CCN(C(=O)c2cc(-c3ccc(Cl)c(Cl)c3)on2)CC1	?	24%	11%	?	15%	?
CC(=O)NCc1cc(Cl)c2cccnc2c1O	·	1%	-3%	-1%	·	·
Cc1ccc(S(=O)(=O)c2c(Nc3ccc(C)c(C)c3)sc(C(=O)c3ccc4c(c3)OCO4)c2N)cc1	·	·	·	-4%	·	·
O=C(Nc1cccc(Cl)c1)c1cnc[nH]1	11µM*	4.5µM*	4µM*	-23%	?	?
Cc1[nH]c(=O)c(C(=O)/C=C/c2ccccc2F)c2c1CCCC2	-83%	-34%	-19%	2%	-1%	15µM*
COc1ccc(/C=N/NC(N)=S)cc1OC(=O)c1cccc2ccccc12	-47%	5%	1%	6µM*	-5%	?
COc1c(-c2coc3cc4c(cc3c2=O)CC(O)C(C)(C)O4)ccc2c1C=CC(C)(C)O2 (stereo unspecified)	-116%	·	·	·	·	·
Cn1c(-c2ccccc2)cnc1SCC(=O)N1CCCCC1	1.4µM*	0.32µM*	0.4µM*	1.2µM*	?	?

Screening results: PubChem, National Center for Advancing Translational Sciences (NCATS)
